Reference: PubChem BioAssay (NCATS)
Records with an inconclusive call do not appear. Active and inactive are the calls of the source. Unless noted, calls come from the whole dose curve; as a rule, active = well fitted curve in the direction sought with a large enough effect; inconclusive = small, poorly fitted or top-dose-only effect, or another doubt; inactive = no such curve, though single readings can be large; an effect the other way counts as inactive or inconclusive.

Tests used:
[1] = biological target: Aldehyde dehydrogenase, mitochondrial (Homo sapiens) (UniProt P05091); assay: qHTS for Inhibitors of the Aldehyde Dehydrogenase Family (ALDH2) Confirmatory screens (AID 2061303; active = well fitted inhibition curve with a large enough effect; title and protocol of this record describe different tests; note: nearly all actives have a fitted effect of over 45% in size; note: potency is the fitted concentration of half-maximal effect); details: ALDH inhibition qHTS; series mostly up to 45.4 µM
[2] = qHTS for Inhibitors of the Aldehyde Dehydrogenase Family (ALDH1A2, ALDH1A3, ALDH2, ALDH3A1) (AID 2061307); details: ALDH inhibition qHTS; series mostly up to 50.3 µM; note: nearly all actives have a fitted effect of over 50% in size; for Potency: test system not described further here; potency is the fitted concentration of half-maximal effect
[3] = biological target: Aldehyde dehydrogenase, mitochondrial (Homo sapiens) (UniProt P05091); assay: qHTS for Inhibitors of the Aldehyde Dehydrogenase Family (ALDH2) Primary screen (AID 2061308); details: ALDH2 enzyme inhibition qHTS, 1536-well; series mostly up to 56 µM;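 note: plate controls were vehicle for no effect and reference inhibitor for full effect; nearly all actives have a fitted effect of over 55% in size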
[4] = biological target: Retinal dehydrogenase 2 (Homo sapiens) (UniProt O94788); assay: qHTS for Inhibitors of the Aldehyde Dehydrogenase Family (ALDH1A2) Confirmation screens (AID 2061314); details: ALDH1A2 enzyme inhibition qHTS confirmation; series mostly up to 45.9 µM; note: nearly all actives have a fitted effect of over 65% in size; note: potency is the fitted concentration of half-maximal effect
[5] = biological target: Aldehyde dehydrogenase 1A1 (Homo sapiens) (UniProt P00352); assay: qHTS for Inhibitors of the Aldehyde Dehydrogenase Family (ALDH1A1) Confirmatory screens (AID 2061316); details: ALDH inhibition qHTS; series mostly up to 47.3 µM; note: nearly all actives have a fitted effect of over 65% in size; note: potency is the fitted concentration of half-maximal effect
[6] = biological target: Retinaldehyde dehydrogenase 3 (Homo sapiens) (UniProt P47895); assay: qHTS for Inhibitors of the Aldehyde Dehydrogenase Family (ALDH1A3) Primary screen (AID 2061315); details: ALDH inhibition qHTS; series mostly up to 56 µM;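 note: plate controls were DMSO vehicle for no effect and reference inhibitor for full effect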
[7] = BET inhibitor-based combinations targeting novel dependencies in MECOM-rearranged (r) AML: SET-2 cell line (AID 2202231); details: SET-2 AML cells viability, CellTiter-Glo luminescence, 48 h; viability: hits give low values, concentration not given here;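 note: plate controls were DMSO treated cells for no effect and wells without cells for full effect; nearly all actives have a fitted effect of over 35% in size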
How it was run: (§1)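 Here, 11-point titrations of each agent were applied to 500 seeded cells and incubated 48 hr; CellTiter-Glo signal, scaled against DMSO and empty wells, was integrated as AUC, then Z-scored within the individual line.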

[8] = BET inhibitor-based combinations targeting novel dependencies in MECOM-rearranged (r) AML: OCI-AML3 cell line (AID 2202232); details: CellTiter-Glo luminescence, 48 h; Potency: OCI-AML3 viability; series mostly up to 46 µM;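 note: plate controls were DMSO vehicle wells for no effect and wells without cells for full effect; nearly all actives have a fitted effect of over 35% in size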
How it was run: as §1

[9] = BET inhibitor-based combinations targeting novel dependencies in MECOM-rearranged (r) AML: UCSD-AML1 cell line (AID 2202235); details: UCSD-AML1 AML cells viability, CellTiter-Glo, 48 h; series mostly up to 46 µM;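 note: plate controls were DMSO vehicle wells for no effect and blank wells for full effect; nearly all actives have a fitted effect of over 40% in size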
How it was run: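 Normalized to DMSO and empty-well controls, the luminescence data from CellTiter-Glo after 48 hr drug exposure were fitted across 11 concentrations. Reported metrics are area under the dose-response curve and its Z-transformed form.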

[10] = BET inhibitor-based combinations targeting novel dependencies in MECOM-rearranged (r) AML: AML-191 cell line (AID 2202236;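 note: plate controls were vehicle wells for no effect and wells without cells for full effect; nearly all actives have a fitted effect of over 35% in size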); details: AML-191 viability, CellTiter-Glo luminescence, 48 h; series mostly up to 46 µM
How it was run: as §1

[11] = BET inhibitor-based combinations targeting novel dependencies in MECOM-rearranged (r) AML: AML-194 cell line (AID 2202237;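 note: plate controls were vehicle wells for no effect and wells without cells for full effect; nearly all actives have a fitted effect of over 40% in size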); details: AML-194 (MECOM-r AML) viability, CellTiter-Glo, 48 h; series mostly up to 46 µM
How it was run: as §1

[12] = biological target: Retinaldehyde dehydrogenase 3 (Homo sapiens) (UniProt P47895); assay: qHTS for Inhibitors of the Aldehyde Dehydrogenase Family (ALDH1A3) Confirmatory screens (AID 2061311); details: ALDH inhibition qHTS; series mostly up to 46 µM; note: potency is the fitted concentration of half-maximal effect; nearly all actives have a fitted effect of over 60% in size

COc1cc([C@@H](O[C@@H]2O[C@H](CO)[C@@H](O)[C@H](O)[C@H]2O)[C@@H]2CO[C@H](c3ccc(O)c(OC)c3)[C@H]2CO)ccc1O
inactive: Potency [1] | Potency [2] | Potency [3] | Potency [4] | Potency [5]

CC1(C)CC2CC(C)(CN2S(=O)(=O)c2ccc(C(=O)Nc3cccc(S(=O)(=O)N4CCOCC4)c3)cc2)C1 (stereo unspecified)
inactive: Potency [3] | Potency [6] | Potency [5]
active: Potency [1] 0.355 µM | Potency [2] 0.447 µM | Potency [4] 8.96 µM

NC(=O)C[C@H](N)C(=O)Nc1ccc(Cl)cc1C(=O)c1ccc[nH]1
inactive: Potency [1] | Potency [2] | Potency [3] | Potency [4] | Potency [6] | Potency [5]

Cc1cc(N[S+](=O)([O-])c2ccc(NC(=O)Cc3ccc4nccnc4c3)cc2)no1
inactive: Potency [1] | Potency [2] | Potency [3] | Potency [6]

COc1cc(/C=C/C(=O)OC[C@H]2O[C@H](O[C@]3(CO)O[C@H](CO)[C@@H](O)[C@@H]3O)[C@H](O)[C@@H](O)[C@@H]2O)cc(OC)c1O
inactive: Potency [1] | Potency [2] | Potency [3] | Potency [4] | Potency [5]

COc1ccc(CCCN2CCC(COC(c3ccccc3)c3ccccc3)CC2)cc1
inactive: Potency [1] | Potency [2] | Potency [3] | Potency [4] | Potency [6] | Potency [5]

O=C(Nc1ccc(Cl)c(Cl)c1)Nc1ccc(-c2ccncc2)s1
active: Potency [5] 8.96 µM
inactive: Potency [1] | Potency [2] | Potency [3] | Potency [4] | Potency [6]

O=[N+]([O-])c1ccccc1CSc1nc2ncc(Br)cc2[nH]1
inactive: Potency [1] | Potency [2] | Potency [3] | Potency [4] | Potency [6]
active: Potency [5] 12.7 µM

O=C(Nc1ccc2ccccc2c1)Nc1nnc(Br)s1
active: Potency [1] 7.94 µM | Potency [2] 15.8 µM
inactive: Potency [3] | Potency [6]

Cc1cnc(-c2ccccc2C(F)F)nc1NCc1ccc(-n2ccnn2)cc1
inactive: Potency [3] | Potency [6]
active: Potency [1] 25.1 µM | Potency [2] 4.47 µM

O=C(/C=C/c1ccc2c(c1)OCO2)Nc1cccc([S+](=O)([O-])Nc2ccccc2F)c1
inactive: Potency [1] | Potency [2] | Potency [3] | Potency [4] | Potency [6] | Potency [5]

COc1cc(NC(=O)c2ccccn2)ccc1Cl
inactive: Potency [1] | Potency [2] | Potency [3] | Potency [4] | Potency [6] | Potency [5]

O=C(Nc1cccc([S+](=O)([O-])Nc2ccccc2F)c1)c1ccccc1
inactive: Potency [1] | Potency [2] | Potency [3] | Potency [4] | Potency [6] | Potency [5]

O=c1c2ccccc2nc2sc(Nc3cccc(N4CCNCC4)c3)nn12
inactive: Potency [1] | Potency [2] | Potency [3] | Potency [6]
active: Potency [4] 10.1 µM | Potency [5] 12.7 µM

COc1ccc(C2Nc3ccccc3C(=O)N2Cc2ccccc2)cc1COc1cccc(C(F)(F)F)c1 (stereo unspecified)
inactive: Potency [1] | Potency [2] | Potency [3] | Potency [6] | Potency [5]
active: Potency [4] 20.1 µM

S=C(Nc1cc(Cl)ccn1)N1CCN(c2cccc(Cl)c2Cl)CC1
active: Potency [1] 15.8 µM | Potency [2] 3.98 µM | Potency [4] 25.2 µM | Potency [5] 3.18 µM
inactive: Potency [3] | Potency [6]

O=C(O)c1cccc(S(=O)(=O)Nc2nccs2)c1
inactive: Potency [1] | Potency [2] | Potency [3] | Potency [4] | Potency [5]

O=C1c2ccccc2C(=O)N1Cc1cccnc1
inactive: Potency [1] | Potency [2] | Potency [3] | Potency [4] | Potency [6] | Potency [5]

COc1cccc(CCC(=O)NCCc2nc3ccccc3n2CCOc2ccc(C)cc2)c1
active: Potency [5] 6.34 µM
inactive: Potency [1] | Potency [2] | Potency [3] | Potency [4] | Potency [6]

CN1CCN(c2cccc(Nc3nn4c(=O)c5ccc(F)cc5nc4s3)c2)CC1
inactive: Potency [1] | Potency [2] | Potency [3] | Potency [6]

CC(C)c1ccccc1-c1nc2c(c(NCc3ccc(-c4cccnc4)cc3)n1)CCNC2
inactive: Potency [1] | Potency [2] | Potency [3] | Potency [4] | Potency [6] | Potency [5]

O=C(O)c1ccccc1OC1=NS(=O)(=O)c2ccccc21
inactive: Potency [1] | Potency [2] | Potency [3] | Potency [4] | Potency [6] | Potency [5]

NC1CCN(c2nc(-c3ccc(Br)cc3)cs2)CC1
inactive: Potency [1] | Potency [2] | Potency [3] | Potency [4] | Potency [6] | Potency [5]

O=C(CCCc1ccc2cccnc2n1)NCc1cc(-c2ccc(F)c(C(F)(F)F)c2)no1
inactive: Potency [1] | Potency [2] | Potency [3] | Potency [4] | Potency [6] | Potency [5] | viability [7] 106% | Potency [8] | Potency [9] | Potency [10] | Potency [11]

Cc1ccc(OCCn2c(CCNC(=O)c3cccnc3)nc3ccccc32)cc1
inactive: Potency [1] | Potency [2] | Potency [3] | Potency [4] | Potency [6] | Potency [5]

CC(=O)Nc1ccc(OC2=NS(=O)(=O)c3ccccc32)cc1
inactive: Potency [1] | Potency [2] | Potency [3] | Potency [4] | Potency [6] | Potency [5]

Nc1ccc2c(c1)S(=O)(=O)NC2=O
inactive: Potency [1] | Potency [2] | Potency [3] | Potency [4] | Potency [6] | Potency [5]

CC(C)(C)OC(=O)N1CCN(c2ccc(NCc3ccc4c(-c5ccc(F)cc5)cc(=O)oc4c3)cc2)CC1
active: Potency [2] 5.04 µM
inactive: Potency [1] | Potency [3] | Potency [6]

O=C1NS(=O)(=O)c2cc(Br)ccc21
inactive: Potency [1] | Potency [2] | Potency [3] | Potency [4] | Potency [6] | Potency [5]

Cc1nnc(-c2cnn(C)c2N)n1CCc1ccccc1
inactive: Potency [1] | Potency [2] | Potency [3] | Potency [4] | Potency [6] | Potency [5]

O=C([C@H](Cc1ccc(O[S+](=O)([O-])c2cccc3cccnc23)cc1)N[S+](=O)([O-])c1ccccn1)N1CCN(c2ccccc2)CC1
inactive: Potency [1] | Potency [2] | Potency [3] | Potency [6]

COc1ccc(C2Nc3ccccc3C(=O)N2Cc2ccccc2)cc1COc1ccc(Cl)cc1 (stereo unspecified)
inactive: Potency [1] | Potency [3] | Potency [6]
active: Potency [2] 5.65 µM

CC(C)c1ccccc1-c1nc(NCC2CCN(c3cccnc3)CC2)c2ccccc2n1
inactive: Potency [1] | Potency [2] | Potency [3] | Potency [6]

CC1CC(O)CC(C)(C)C1(O)CCO (stereo unspecified)
inactive: Potency [1] | Potency [2] | Potency [3] | Potency [4] | Potency [5]

O=c1cc(-c2ccccn2)oc2c(Nc3ccccc3)nccc12
inactive: Potency [1] | Potency [2]
active: Potency [12] 20 µM

N[C@@H](CC(=O)O)C(=O)Nc1ccc(Cl)cc1C(=O)c1ccc[nH]1
inactive: Potency [1] | Potency [2] | Potency [3] | Potency [6] | Potency [5]

c1ccc(CN(Cc2ccccc2)Cc2nnc(-c3cc4ccccc4[nH]3)s2)cc1
inactive: Potency [3] | Potency [6]
active: Potency [1] 4 µM | Potency [2] 11.2 µM
